KCNQ2 pot = potentiators of rat KCNQ2 potassium channel; Potassium voltage-gated channel subfamily KQT member 2 (Rattus norvegicus), O88943; CHO-K1 KCNQ2, FluxOR thallium flux fluorescence; active compounds read high; B-score at 10 µM; 0.54% of 310,000 active; AID 2239, 2010;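 active = fluorescence ratio B-score at least 3 SD of library B-scores, with initial fluorescence B-score within 3 of them, cut at about 5.3 in these data; same plate scores as AID 2156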;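 note: B-score of peak minus minimum over baseline fluorescence ratio after K+ and Tl+ stimulus; positive B-score means potentiation of KCNQ2 with more thallium influx and brighter signal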
KCNQ2 inh = rat KCNQ2 potassium channel inhibitors, primary screen, cell-based, CHO-K1, FluxOR thallium flux, B-score; 20 min; active compounds read low; Potassium voltage-gated channel subfamily KQT member 2 (Rattus norvegicus), O88943; B-score at 10 µM; 1.1% of 310,000 active;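 active = fluorescence ratio B-score at most minus 3 library SDs, with starting brightness B-score within 2 library SDs, cut at about -5.5 in these data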
KCNQ2 inh conf = rat KCNQ2 potassium channel inhibitors, confirmation, cell-based, thallium flux; shares compounds with KCNQ2 inh; KCNQ2-expressing cells, inhibition; active compounds read low; activity change, negative = inhibition, % at 10 µM; 57% of 1,000 active;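 note: 0% = vehicle wells and values are ratio percent relative to vehicle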
KCNQ1 spec = human KCNQ1 channel inhibition, counter-screen for KCNQ2 inhibitor project, cell-based, FluxOR thallium flux; shares compounds with KCNQ2 inh; KCNQ1-expressing cells, FluxOR thallium flux fluorescence; active compounds read low; activity change, negative = inhibition, % at 10 µM; 15% of 1,000 active;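 active = activity change at least 3 SD of negative controls below their mean in both duplicate wells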;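 note: CHO cells stably transfected with KCNQ1 and depolarized by potassium stimulus; peak minus minimum fluorescence over baseline after thallium addition; 0% = vehicle negative control and -100% = blank without thallium stimulus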
Target sequence (P51787 whole entry, looked up): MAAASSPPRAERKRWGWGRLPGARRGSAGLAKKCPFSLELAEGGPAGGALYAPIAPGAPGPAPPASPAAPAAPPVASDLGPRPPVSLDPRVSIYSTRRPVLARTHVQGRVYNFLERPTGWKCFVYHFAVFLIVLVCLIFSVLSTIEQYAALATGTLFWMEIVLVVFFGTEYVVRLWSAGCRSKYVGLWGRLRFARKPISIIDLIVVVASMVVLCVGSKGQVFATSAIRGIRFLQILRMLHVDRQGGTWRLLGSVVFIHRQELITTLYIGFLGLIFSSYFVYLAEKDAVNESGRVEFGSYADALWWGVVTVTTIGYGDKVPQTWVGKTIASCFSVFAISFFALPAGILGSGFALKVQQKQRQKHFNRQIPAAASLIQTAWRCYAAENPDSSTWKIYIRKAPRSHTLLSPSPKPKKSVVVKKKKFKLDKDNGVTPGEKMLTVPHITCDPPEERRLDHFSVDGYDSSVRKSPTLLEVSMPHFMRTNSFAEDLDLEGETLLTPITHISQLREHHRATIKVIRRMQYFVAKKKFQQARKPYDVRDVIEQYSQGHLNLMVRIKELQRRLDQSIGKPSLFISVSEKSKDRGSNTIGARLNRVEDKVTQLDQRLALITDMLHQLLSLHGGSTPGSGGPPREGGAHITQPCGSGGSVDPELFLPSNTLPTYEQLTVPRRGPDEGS
CHO parental ctr = thallium flux change in parental CHO cells, counter-screen for KCNQ2 inhibitor project. activity change, % at 10 µM. shares compounds with KCNQ2 inh. active compounds read low. AID 493029, 2011. 14% of 1,000 active;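 note: 0% = vehicle negative controls with stimulus buffer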
KCNQ2 inh confirm = rat KCNQ2 channel inhibitors, confirmation, cell-based, automated patch clamp, single concentration. shares compounds with KCNQ2 inh. KCNQ2-expressing cells, automated patch clamp current. calls only at 10 µM. 49% of 550 active. AID 588531, 2011
Kir21 confirm = mouse Kir2.1 channel blockers, retest, confirmation, cell-based, FluxOR thallium flux, duplicate; shares compounds with KCNQ2 pot; Kir2.1-expressing cells, FluxOR thallium flux fluorescence; active compounds read low; Tl flux remaining, % of negative control (active compounds read low), % at 10 µM; 41% of 2,300 active;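 active = Primary-screen hit whose thallium flux fell at least 3 control SD below untreated wells in both duplicates, with normal baseline fluorescence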;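 note: 0% = blank wells without stimulus and 100% = stimulated no-compound controls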
HEK293 Tl flux = parental HEK293 activity in Kir2.1 inhibitor counter-screen; shares compounds with KCNQ2 pot; parental HEK293 cells, FluxOR thallium flux fluorescence; 0% = unstimulated blank wells; FluxOR signal as % of negative control (100 = no effect), % at 10 µM; 19% of 2,300 active; AID 2105;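 active = dye signal at least 3 control SD above or below untreated wells in both duplicates, raw fluorescence within 3, either direction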;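 note: percent is based on the flux ratio of peak minus minimum fluorescence over baseline F0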
CHO-K1 Tl ctr = nonspecific thallium flux increase in parental CHO-K1, confirmation, counter-screen for KCNQ2 potentiator project, cell-based, FluxOR thallium flux, duplicate; activity increase over 3SD of controls, % at 10 µM; parental CHO-K1 cells, FluxOR thallium flux fluorescence; zero = vehicle mean+3SD, 100% = vehicle-minus-blank window; 43% of 1,200 active; shares compounds with KCNQ2 pot;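 active = signal rise of at least 3 SD above the untreated control mean, in both duplicate wells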;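 note: counter screen of KCNQ2 potentiator hits so any rise reflects channel-independent effects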
KCNQ1 pot spec = human KCNQ1 channel potentiation off-target, confirmation, selectivity assay for KCNQ2 potentiator project, cell-based, CHO, FluxOR thallium flux. shares compounds with KCNQ2 pot. CHO KCNQ1 stable, FluxOR thallium flux fluorescence; beyond 3SD, as % of vehicle-control signal. activation over 3SD threshold, % at 10 µM. 28% of 1,200 active. AID 2283, 2010;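 active = fluorescence ratio rise of at least 3 SD of vehicle wells above their mean, in both replicate wells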;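 note: 0% = vehicle mean plus 3 SD and 100% = vehicle minus unstimulated blank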
KCNQ2 pot conf = rat KCNQ2 channel potentiators, confirmation, cell-based, CHO, FluxOR thallium flux, duplicate; AID 2287, 2010; CHO-KCNQ2 cells, FluxOR thallium flux fluorescence; potentiation, less the hit threshold, % at 10 µM; shares compounds with KCNQ2 pot; 68% of 1,200 active;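 active = fluorescence ratio rising 3 SD or more over the vehicle control mean in both replicates, plus primary screen hit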;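 note: peak minus minimum thallium fluorescence divided by baseline after K/Tl stimulus; 0% = vehicle mean plus 3 SD and 100% = vehicle minus unstimulated blank difference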
Kir21 spec = mouse Kir2.1 channel activation off-target, confirmation, selectivity assay for KCNQ2 potentiator project, cell-based, HEK293, FluxOR thallium flux | shares compounds with KCNQ2 pot | HEK293 Kir2.1, FluxOR thallium flux fluorescence | activity over 3SD threshold, % at 10 µM | 2% of 1,200 active;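 active = fluorescence ratio rise of at least 3 SD above the vehicle-control mean, seen in both replicates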;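 note: 0% = vehicle mean plus 3 SD and 100% = vehicle minus no-stimulus blank window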
KCNQ2 W236L MoA = potentiators of retigabine-insensitive KCNQ2 W236L, mechanism study for KCNQ2 potentiator project, cell-based, rat KCNQ2 W236L, CHO, automated patch clamp. current increase over 3SD of negative controls (%), active compounds read high, % at 25 µM. automated patch clamp current. 10% of 940 active. shares compounds with KCNQ2 pot;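 active = current increase at least 3 SD of the untreated controls above them in both duplicate recordings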
The depositor's hits bear a star; i = inactive; x = not tested or not shown; + = active, no number. A selection: hits, their analogues and other compounds. The true share with any hit is near 1.6%. Unless noted, the rule behind the calls is not given here.

SMILES | KCNQ2 pot | KCNQ2 inh | Kir21 confirm | HEK293 Tl flux | others
COc1ccc(-[n+]2c(-c3ccccc3)cc(-c3ccc(C)cc3)cc2-c2ccccc2)cc1 | -10.1 | -10.1* | 14.0%* | i | KCNQ2 inh conf=-26.0%*;KCNQ1 spec=i;CHO parental ctr=i;KCNQ2 inh confirm=+
CNCC(O)c1cc(OCc2ccccc2)c(OCc2ccccc2)cc1F (centres undefined) | x | i | 40.5%* | 71.5%*
CNCC(O)c1cccc(OC(=O)c2ccccc2C)c1 (centres undefined) | 0.15 | i | x | x
Cc1ccc(-n2c(O)c(C=Nc3ccccc3N)c(=O)[nH]c2=O)cc1C | x | i | x | x
Cn1c(O)c(/C=C/C=Nc2ccccc2)c(=O)n(C)c1=O | x | i | x | x
COc1ccc(C(O)P(=O)(OC(C)C)OC(C)C)cc1 (centres undefined) | 0.08 | i | x | x
COc1cccc(N2C(=O)NC(=O)/C(=C/c3ccc4c5c(cccc35)CC4)C2=O)c1 | x | i | x | x
Cc1nnc(SCc2nc3ccccc3c(=O)n2-c2ccccc2Cl)n1N | 0.68 | i | x | x
Cc1ccc(-c2cc(-c3ccc(C)cc3)[n+](-c3ccccc3)c(-c3ccc(C)cc3)c2)cc1 | -12.6 | -12.6* | 11.5%* | i | KCNQ2 inh conf=i;KCNQ1 spec=i;CHO parental ctr=i
CN(C)CCSC1c2ccccc2CSc2ccccc21 (centres undefined) | x | i | x | x
O=C(CCN1CCCCC1)Nc1ccc(Cl)cc1C(=O)c1ccccc1 | -5.64 | -5.64* | x | x
CCOC(=O)C1(c2ccccc2)CCN(CC(=O)Nc2cccc3ccccc23)CC1 | x | i | x | x
CN1CCN(Cc2nc3ccccc3n2C)CC1 | 1.42 | i | x | x
C=CCn1c(O)c(/C=C2\C=Nc3ccccc32)c(=O)[nH]c1=O | 0.41 | i | x | x
CN1CCN(c2c[nH]c(=O)[nH]c2=O)CC1 | 1.45 | i | x | x
CN(C)C(=S)SSC(=S)N(C)C | -10.3 | -10.3* | x | x | KCNQ2 inh conf=i;KCNQ1 spec=i;CHO parental ctr=i
CCOC(=O)c1ccccc1C(=O)OCC | 0.49 | i | x | x
Cc1ccc2cccc(OC(=O)N3CCCC3)c2n1 | 0.45 | i | x | x
Cc1cc(C=C2C(=O)N(C)C(=S)N(C)C2=O)c(C)n1-c1cccnc1 | 1.57 | i | x | x
O=C(Nc1cccc2ccccc12)c1nn(C23CC4CC(CC(C4)C2)C3)cc1Br | -7.99 | -7.99* | x | x | KCNQ2 inh conf=-25.5%*;KCNQ1 spec=i;CHO parental ctr=i;KCNQ2 inh confirm=i
Cc1cc([N+](=O)[O-])c(Cl)cc1NC(=O)C(C)C | 0.97 | i | x | x
CCCCCCCSc1cc(OC)c(CCN(C)C)cc1OC | -7.74 | -7.74* | 19.0%* | i | KCNQ2 inh conf=-34.0%*;KCNQ1 spec=-37.5%*;CHO parental ctr=-27.5%*;KCNQ2 inh confirm=i
CC(NS(=O)(=O)OCC(Cl)(Cl)Cl)c1ccccc1 (centres undefined) | x | i | x | x
CCC1(CC)C(=O)N(Cc2ccccc2)C(=O)N(Cc2ccccc2)C1=O | -8.19 | -8.19* | x | x | KCNQ2 inh conf=i;KCNQ1 spec=i;CHO parental ctr=i
CN1CCN(c2ccc(NC(=O)Oc3ccccc3)cc2)CC1 | x | i | x | x
SMILES | KCNQ2 pot | KCNQ2 inh | Kir21 confirm | HEK293 Tl flux | others
CC(Oc1ccc(-c2ccccc2)cc1)C(=O)O (centres undefined) | 2.62 | i | x | x
COc1ccccc1N1C(=O)NC(=O)C2(Cc3cc(C)ccc3N(C)C2)C1=O (centres undefined) | 0.13 | i | x | x
COc1ccccc1C(=O)C1CCCN(Cc2cnc(C)s2)C1 (centres undefined) | x | i | x | x
Cc1csc(=N)n1Cc1ccccc1 | x | i | x | x
c1ccc(CNc2c3c(nc4ccccc24)CCC3)cc1 | 0.24 | i | i | i
CCOc1ccc(-c2cc(C)[n+](CCN3CCOCC3)c(-c3ccc(OCC)cc3)c2)cc1 | x | i | x | x
CC(=NCC1CCCO1)c1c(O)n(-c2ccc(Cl)cc2)c(=O)[nH]c1=O (centres undefined) | x | i | x | x
COc1ccc(C(=O)O/N=C(/C(N)=O)P(=O)(OC(C)C)OC(C)C)cc1 | 6.44* | i | i | i | CHO-K1 Tl ctr=-6.6;KCNQ1 pot spec=4.2*;KCNQ2 pot conf=27.2*;Kir21 spec=-50.9;KCNQ2 W236L MoA=i
COc1ccc(Cc2nccc3cc(OC)c(OC)cc23)cc1OC | x | i | 43.0%* | i
CCOc1ccc(Cl)cc1CNCCc1ccc(F)cc1 | x | i | 24.0%* | i
Cc1ccc(CS(=O)(=O)CCC(=O)N2CCC3(CC2)OCCO3)cc1 | x | i | x | x
CCOC(=O)c1c(N)n(CCCOC(=O)c2ccco2)c2nc3ccccc3nc12 | 1.26 | i | x | x
Cc1ccc(OCC(=O)N2CCN(C)CC2)c(Br)c1 | x | i | x | x

High-throughput results deposited in PubChem BioAssay by Johns Hopkins Ion Channel Center.
